PubChem BioAssay (NCATS)
Results filed as inconclusive are left out. A call without a number means that no potency is given here. Calls of active or inactive are those of the source. Calls follow the shape of the dose curve; as a rule, active = well fitted cell-killing curve with a large enough effect; inconclusive = small, poorly fitted or top-dose-only effect; inactive = flat fitted curve, though single readings scatter.

Test: Cell Viability - LYMP2-021 (AID 974);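 also: compound exposure lasts 24 hours at 37 °C; nearly all actives have a fitted effect of over 55% in size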
Settings: LYMP2-021 lymphoblastoid cells viability; series mostly up to 92.2 µM
From the text: NIH Chemical Genomics Center [NCGC]
NIH Molecular Libraries Screening Centers Network [MLSCN]
National Institutes of Environmental Health Sciences [NIEHS]
National Toxicology Program [NTP]
We have developed a 1536-well cell-based assay for quantitative high throughput screening (qHTS) against a number of cell lines to determine in vitro cytotoxicity of small molecules. This particular assay uses a human lymphoblastoid cell line (LYMP2-021) purchased from Coriell Institute for Medical Research.
NCGC Assay Protocol Summary:
The CellTiter-Glo luminescent cell viability assay (Promega) is a homogeneous method to measure the number of viable cells in culture. The end point readout of this assay is based on quantitation of intracellular ATP, an indicator of metabolic activity, using the luciferase reaction. Luciferase catalyzes the oxidation of beetle Luciferin to oxyluciferin and light in the presence of ATP. The luminescent signal is proportional to amount of ATP present.
Using the CellTiter-Glo luminescent cell viability assay, the amount of cellular ATP was measured in the lymphoblastoid cell line with complete culture medium following compound treatment for 24 hours. The assay was performed in opaque white Kalypsys 1536-well plates. In the screen, tetraoctylammonium bromide was used as positive control. Library compounds were measured for their ability to cause acute toxicity in the cell line, as reflected by a decrease in intracellular ATP levels, in a concentration-dependent manner. […] AC50 values were determined from concentration-response data modeled with the standard Hill equation.
qHTS protocol for CellTiter Glo lymphoblastoid cellular assay
[Step] [Parameter] [Value] [Description]
1. Reagent; 5 uL; 2500 lymphoblastoid cells/well
2. Time; 5 hr; 37 C incubation
4. Controls; 23 nL; Tetraoctylammonium bromide 6.4pM to 92 uM
5. Time; 24 hr; 37 C incubation
6. Reagent; 5 uL; CellTiter Glo reagent
7. Time; 30 min; Room Temperature
8. Detection; Luminescence; Viewlux plate reader
Keywords: cell viability, cytotoxicity, lymphoblastoid cell line, luminescence, NTPHTS, NTPHTS_NCGC, NIEHS, DSSTox, MLSMR, MLSCN, NIH Roadmap, qHTS, NCGC

SMILES	Potency
NNC(N)=S	inactive
S=C1NCCN1	inactive
CCOC(=O)CBr	inactive
Nc1ccc(Cl)c(Cl)c1	inactive
C=CC(=O)OCC(CC)CCCC (stereo not given)	inactive
CCC[N+](=O)[O-]	inactive
O=[N+]([O-])c1ccc2c3c(cccc13)CC2	inactive
O=[N+]([O-])c1cccc(O)c1	inactive
Cc1cc(C)cc(OP(=O)(Oc2cc(C)cc(C)c2)Oc2cc(C)cc(C)c2)c1	inactive
CC(C)(Cl)Cl	inactive
ClP(Cl)(Cl)(Cl)Cl	inactive
CCC#N	inactive
O=[N+]([O-])c1ccccc1O	inactive
ClC(Cl)C(Cl)Cl	inactive
O=Cc1ccc(Cl)cc1Cl	inactive
CC(=O)[O-].CC(=O)[O-].CC(=O)[O-].[Cr+3]	inactive
Cl/C=C\Cl	inactive
BrC(Br)Br	inactive
ClC(Cl)(Cl)C(Cl)(Cl)Cl	inactive
O=C(O)C(Br)Br	inactive

SMILES	Potency
C=C(Cl)CCl	inactive
Nc1ccc(Cc2ccc(N)c(Cl)c2)cc1Cl	inactive
CN(C)N=O	inactive
Cc1ccc([N+](=O)[O-])cc1	inactive
O=C(O)C(Cl)(Cl)Br	inactive
CN(C)c1ccc(N=Nc2ccccc2)cc1	inactive
CN(C)C(=O)Nc1cccc(C(F)(F)F)c1	inactive
CCN(N=O)C(N)=O	inactive
CC[N+](=O)[O-]	inactive
c1ccc(NNc2ccccc2)cc1	inactive
CCBr	inactive
Nc1cccc(Cl)c1	inactive
Oc1ccc(Cl)c(Cl)c1Cl	inactive
O=C(O)CBr	inactive
O=C(O)C(Br)CBr (stereo not given)	inactive
Nc1ccccc1-c1ccccc1	inactive
CC(C)[C@]12CC(=O)[C@H](C)[C@H]1C2	inactive
Cc1cc(-c2ccc(N)c(C)c2)ccc1N	inactive
O=NN1CCCCC1	inactive
CCOP(=S)(OCC)Oc1nc(Cl)c(Cl)cc1Cl	inactive
